The values below come from ChEMBL document CHEMBL3433997, “St. Jude Leishmania screening dataset” (2016).

Structures are written as SMILES.

The inhibition is the drop in the measured response relative to a control, in per cent.

Chain of Solute carrier family 2, facilitated glucose transporter member 1 (Homo sapiens) (P11166 whole entry): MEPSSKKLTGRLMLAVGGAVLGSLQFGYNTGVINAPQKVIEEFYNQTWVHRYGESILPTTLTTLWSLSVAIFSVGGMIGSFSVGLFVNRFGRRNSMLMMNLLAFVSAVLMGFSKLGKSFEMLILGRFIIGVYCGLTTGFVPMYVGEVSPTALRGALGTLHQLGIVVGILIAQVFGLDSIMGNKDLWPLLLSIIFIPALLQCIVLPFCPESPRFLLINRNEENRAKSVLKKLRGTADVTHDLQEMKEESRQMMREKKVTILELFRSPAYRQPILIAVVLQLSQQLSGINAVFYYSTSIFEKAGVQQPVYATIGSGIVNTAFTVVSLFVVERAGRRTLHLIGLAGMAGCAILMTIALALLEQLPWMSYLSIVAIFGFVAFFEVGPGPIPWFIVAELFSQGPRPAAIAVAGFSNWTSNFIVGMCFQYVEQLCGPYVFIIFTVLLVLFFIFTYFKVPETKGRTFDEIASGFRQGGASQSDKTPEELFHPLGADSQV

This assay has as its target Solute carrier family 2, facilitated glucose transporter member 1 (Homo sapiens) (UniProt P11166). The assay can be described thus: ST_JUDE_LEISH: Cytotoxicity at 2uM final concentration against transgenic Leishmania Mexicana promastigotes LmGLUT1 that are glucose transport deficient and complemented with the human glucose transporter GLUT1. Activity is measured by DNA content using SYBR green in vitro. Format: functional.
In the case of `CCOc1cc(NCCSCc2nc[nH]c2C)nc2ccccc12`, the inhibition is -1.28%. As for `CN1CCCC1CCOc1ccc2c(c1)N(C(=O)Nc1cc(Br)cc(C(F)(F)F)c1)CC2` (stereo not given), the inhibition is -1.82%. For `O=C(NC1CCCCCC1)C1CCCN(C(=O)c2ccc(O)c(-c3ccc(Cl)c(Cl)c3)c2)C1` (stereo not given), the inhibition worked out at 3.16%. For `COc1cc(NC(=O)Nc2cccc3ccccc23)c(OC)cc1Cl`, the inhibition amounted to 5.02%. `Cc1cccc2nc(-c3ccc(-c4ccc(NC(=O)NCc5cccc(F)c5)cc4)s3)[nH]c12`: the inhibition was 7.99%. To `CC(C)(C)c1ccc(C(=O)Nc2cccc(Nc3c(C(=O)NCc4cccc(C(F)(F)F)c4)cnc4c(O)cccc34)c2)cc1` belongs 10.1%. `CCNc1cc(C(=O)N[C@@H](Cc2ccccc2)[C@H](O)CNCCc2cc(OC)cc(OC)c2)cc(N2CCCCS2(=O)=O)c1`: the inhibition came out at 7.06%. To `CC(C)NCc1ccc(-c2cccc(-c3nc4cc(C(F)(F)F)ccc4[nH]3)c2)cc1` belongs 3.55%; to `COc1ccc(-c2ccc(CNCc3ccsc3)cc2)cc1S(=O)(=O)NCCN1CCCC1`, -0.99%. Take `O=C(COc1ccccc1)Nn1cnc2ccccc21`: the inhibition is 3.76%.

For `COc1ccc(-c2cnn3ccc(Nc4cc(OC)c(OC)c(OC)c4)nc23)cc1OC`, the inhibition was found to be 17.3%.

`COc1ccc2nccc(N3CCC(O)(CCNCc4ccc5c(n4)NC(=O)CO5)CC3)c2n1`: the inhibition came to 2.27%. For the molecule `COc1ccc2nccc([C@@H](O)CN3CCC(NC(=O)C(c4cc5ccccc5o4)N4CCC(Cc5ccccc5)CC4)CC3)c2c1` (stereo not given in full), the inhibition was found to be 5.02%.

`Cc1cnn(-c2cccc(C(=O)NC3CCC(CCN4CCc5ccc(C#N)cc5CC4)CC3)c2)c1` (stereo not given): the inhibition was 1.35%. To `Cc1cccc(-c2ccc(NC(=O)C3CCN(Cc4cccc(O)c4)CC3)cc2)c1` belongs 0.07%; to `O=C(Nc1cccc(C(F)(F)F)c1)c1cccc2nc(C(F)(F)F)[nH]c12`, 19.4%; to `O=C(c1csc(-c2cccnc2)n1)N1CCc2cc3nccc(N4CCN5CCC[C@H]5C4)c3cc21`, 15%. As for `Cc1nnnn1-c1ccc(C(=O)N2CCC3(CC2)CN(Cc2ccc(Cl)c(Cl)c2)C(=O)O3)cc1`, the inhibition was determined as 8.95%. `CCCCCCn1ccc2c3c(N)nc(N)nc3ccc21`: the inhibition was 104%. With `Clc1ccc(Cn2nc(Br)nc2Br)c(Cl)c1`, the inhibition is -0.61%. With `Cc1cc(N[C@@H](Cc2ccccc2)C(=O)NCCc2ccccc2)nc(NCC2CCCCC2)n1`, the inhibition worked out at 2.97%.

With `Cc1cccc2nc(-c3ccc(-c4ccc(CN5CCCCC5)cc4)s3)[nH]c12`, the inhibition stood at 4.61%. Consider `COc1ccccc1CCNc1nc(C)cc(NCCC(=O)NCCOc2ccccc2)n1`, for which the inhibition was found to be 5.24%. Take `CCCCCCN1CCCN(Cc2ccc(C(=O)Nc3ccc(Cl)cc3)cc2)CC1`: the inhibition is 12.3%. With `Cn1cnc(CCNC(=O)c2ccc(-c3cccc(-c4nc5cc(C(F)(F)F)ccc5[nH]4)c3)cc2)c1`, the inhibition was 4.83%. With `O=C(/C=C/c1ccc(Cl)c(Cl)c1)NCCCCCN1CCC(NC(=O)Nc2cccc(F)c2)CC1` the figure was 2.32%; with `C=CC[C@@H](C(=O)OCC)[C@@H]1[C@@H](N(CC=C)C(=O)OC(C)(C)C)CCN1C(=O)OCc1ccccc1`, 2.71%.

For `CCN(CC)CCN(Cc1ccc(-c2ccc(C(F)(F)F)cc2)cc1)C(=O)Cn1c(CCc2cccc(F)c2F)cc(=O)c(C)c1C`, the inhibition turned out to be 11.5%.

For `CC(=O)Nc1nc(C(=O)Nc2cccc(-c3ccc(-c4nc5cccc(C)c5[nH]4)cc3)c2)cs1`, the inhibition worked out at 8.06%. Turning to `CCNc1cc(C(=O)N[C@@H](Cc2ccccc2)[C@H](O)CNC2(CC)CC2)cc(N2CCCCS2(=O)=O)c1`, the inhibition is -3.85%. With `O=S(=O)(c1cccc(C(F)(F)F)c1)N1CCC(CO)(Cc2cccc(C(F)(F)F)c2)CC1` the figure was 9.13%. Turning to `CN(C)c1ccc(-c2ccc(C(=O)NC3CCN(Cc4cccc(C(F)(F)F)c4)CC3)s2)cc1`, the inhibition amounted to 4.91%. To `Cc1cccc(NC(=O)NC2CCN(CCCCCNC(=O)/C=C/c3ccc(Cl)c(Cl)c3)CC2)c1` belongs 4.31%; to `O=C(N[C@@H](Cc1ccccc1)C(=O)O)c1cc(-c2ccc(F)cc2)no1.O=C(N[C@@H](Cc1ccccc1)C(=O)O)c1conc1-c1ccc(F)cc1`, 9.87%. `O=C(Nc1ccc(C(F)(F)F)cc1)Nc1ccccc1N1CCNCC1`: the inhibition turned out to be 2.1%.

With `CCOC(=O)NCC(=O)Nc1cccc(-c2cccc(-c3nc4cc(C(F)(F)F)ccc4[nH]3)c2)c1`, the inhibition was found to be 1.41%. With `CC(=O)Oc1cc(C)ccc1C1CCN(CCCCNC(=O)c2ccc(-c3ccc(C(F)(F)F)cc3)cc2)CC1`, the inhibition was determined as 1.9%. With `CN(C)CCNC(=O)N1CCCN(c2ncnc3cc(-c4ccccc4)sc23)CC1` the figure was 8.06%.

For `CCCOc1ccc(-c2nonc2NC(=O)c2cccc(OC)c2)cc1OCCC`, the inhibition is 8.68%. In the case of `CC1CCc2sc(-c3nnc(SC(C)C(=O)NC4CC4)o3)cc2C1` (stereo not given), the inhibition was -0.92%.
